Columns and labels:
Conditions in all cases: concentration: 1 μM, replicates: in singlicate; n = 1
PIK3CG = tested on: PIK3CG
PIK4CB = tested on: T1, PIK4CB
T1 construct: gene PI4KB

PIKFYVE = tested on: PIKFYVE
PIM1 = tested on: PIM1
PIM2 = tested on: PIM2
PIM3 = tested on: PIM3
PIP5K1A = tested on: PIP5K1A
PIP5K1C = tested on: PIP5K1C
PIP5K2B = tested on: PIP5K2B
PIP5K2C = tested on: T2, PIP5K2C
T2 construct: gene PIP4K2C

PKAC-alpha = tested on: T3, PKAC-alpha
T3 construct: gene PRKACA

PKAC-beta = tested on: T4, PKAC-beta
T4 construct: gene PRKACB

PKMYT1 = tested on: PKMYT1
PKN1 = tested on: PKN1
PKN2 = tested on: PKN2
PLK1 = tested on: PLK1
PLK2 = tested on: PLK2
PLK3 = tested on: PLK3
PLK4 = tested on: PLK4
PRKCD = tested on: PRKCD
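Further: KINOMEscan kinase panel screen.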

| SMILES | %Inh (PIK3CG) [%] | %Inh (PIK4CB) [%] | %Inh (PIKFYVE) [%] | %Inh (PIM1) [%] | %Inh (PIM2) [%] | %Inh (PIM3) [%] | %Inh (PIP5K1A) [%] | %Inh (PIP5K1C) [%] | %Inh (PIP5K2B) [%] | %Inh (PIP5K2C) [%] | %Inh (PKAC-alpha) [%] | %Inh (PKAC-beta) [%] | %Inh (PKMYT1) [%] | %Inh (PKN1) [%] | %Inh (PKN2) [%] | %Inh (PLK1) [%] | %Inh (PLK2) [%] | %Inh (PLK3) [%] | %Inh (PLK4) [%] | %Inh (PRKCD) [%] |
| --- | --- | --- | --- | --- | --- | --- | --- | --- | --- | --- | --- | --- | --- | --- | --- | --- | --- | --- | --- | --- |
| C[C@@H]1CC[C@H](C(=O)NC2CCCCC2)CN1c1cc(-c2ccc3c(N)n[nH]c3c2)nc(N)n1 [GSK2291363] | 0 | 0 | 0 | 22 | 0 | 8 | 100 | 53 | 52 | 30 | 32 | 18 | 6 | 0 | 0 | 8 | 0 | 0 | 0 | 8 |
| O=C(NCCNc1ccnc(Nc2ccc(F)cc2)n1)Nc1ccc2c(c1)OCO2 [GSK1379882] | 10 | 17 | 8 | 21 | 0 | 11 | 7 | 66 | 0 | 24 | 0 | 0 | 0 | 23 | 0 | 4 | 0 | 0 | 4 | 0 |
| Nc1n[nH]c2ncc(-c3ccccc3)cc12 [SB-517081] | 0 | 0 | 0 | 12 | 0 | 0 | 0 | 38 | 9 | 23 | 0 | 0 | 2 | 0 | 0 | 0 | 11 | 0 | 15 | 0 |
| Cc1cc(Nc2nc(-c3cccc(C)n3)nc3ccccc23)ccn1 [GW872411] | 0 | 0 | 53 | 0 | 0 | 0 | 2 | 0 | 0 | 0 | 0 | 0 | 24 | 0 | 0 | 0 | 0 | 1 | 0 | 8 |
| Cc1nn2c(=O)cc(N3CCOCC3)nc2n1Cc1cccc(Cl)c1Cl [GSK2342769] | 69 | 0 | 62 | 0 | 0 | 0 | 0 | 12 | 5 | 1 | 7 | 7 | 1 | 36 | 0 | 5 | 0 | 0 | 0 | 0 |
| Cc1ccccc1COc1cc(-n2cnc3cc(Cl)ccc32)sc1C(N)=O [GW813349] | 24 | 0 | 0 | 2 | 18 | 0 | 24 | 37 | 0 | 24 | 0 | 21 | 0 | 7 | 0 | 97 | 92.4 | 92.8 | 2 | 12 |
| CC(C)(C)c1ccc(C(=O)Nc2cn3cc(-c4ccccc4)ccc3n2)cc1 | 0 | 0 | 27 | 30 | 0 | 19 | 0 | 32 | 6 | 54 | 0 | 7 | 0 | 0 | 16 | 0 | 0 | 13 | 40 | 0 |
| COC(=O)c1c(-c2ccccc2)c2cc(Br)ccc2c(=O)n1Cc1ccc(S(C)(=O)=O)cc1 | 1 | 5 | 0 | 9 | 14 | 9 | 19 | 0 | 23 | 0 | 11 | 0 | 0 | 1 | 0 | 0 | 17 | 15 | 32 | 0 |
| Cc1c(Cn2c(C)nn3c(=O)cc(N4CCO[C@H](C)C4)nc23)cccc1C(F)(F)F [GSK2373690] | 21 | 0 | 0 | 0 | 0 | 0 | 0 | 13 | 12 | 9 | 0 | 11 | 11 | 0 | 0 | 0 | 0 | 0 | 0 | 0 |
| COc1cccc(C2=C(N(C)c3ccccc3)C(=O)NC2=O)c1 [SB-334865] | 0 | 0 | 2 | 0 | 0 | 0 | 0 | 70 | 6 | 30 | 0 | 0 | 1 | 0 | 0 | 0 | 0 | 0 | 17 | 0 |
| COc1cc2nccc(Nc3ccc(OCc4ccc(NC(C)=O)cc4)cc3)c2cc1OC.Cl [GW440135] | 7 | 4 | 0 | 8 | 0 | 0 | 15 | 32 | 22 | 25 | 0 | 0 | 0 | 44 | 0 | 12 | 0 | 0 | 0 | 11 |
| COc1cc(OC)cc(-c2cc3cnc(N)nc3nc2NC(=O)NC(C)(C)C)c1 | 5 | 0 | 44 | 0 | 0 | 0 | 37 | 0 | 0 | 0 | 0 | 0 | 0 | 0 | 22 | 0 | 0 | 0 | 0 | 0 |
| CCS(=O)(=O)c1ccc(OC)c(Nc2ncc(-c3ccc(F)cc3)o2)c1.Cl [GW591947] | 0 | 0 | 0 | 0 | 0 | 0 | 0 | 23 | 3 | 2 | 0 | 14 | 7 | 0 | 15 | 0 | 0 | 0 | 0 | 2 |
| CCn1c(-c2ccoc2)nc2cnccc21 [SB-733887] | 0 | 20 | 3 | 0 | 0 | 36 | 11 | 0 | 0 | 32 | 0 | 0 | 0 | 7 | 0 | 5 | 0 | 0 | 15 | 0 |
| COC(=O)c1c(-c2ccccc2)c2cc(Br)ccc2c(=O)n1Cc1ccc(NC(=O)CCC(=O)O)cc1 | 7 | 0 | 5 | 4 | 24 | 3 | 4 | 0 | 35 | 0 | 33 | 0 | 10 | 0 | 0 | 0 | 14 | 5 | 15 | 0 |
| COc1cccc(C2=C(Nc3cccc(C(=O)O)c3)C(=O)NC2=O)c1 [SB-390770] | 5 | 0 | 0 | 0 | 0 | 0 | 5 | 56 | 4 | 23 | 0 | 0 | 11 | 22 | 0 | 6 | 0 | 0 | 10 | 29 |
| Cc1nnc(-c2ccc3ncn(-c4ccc(S(C)=O)cc4)c3c2)o1 (stereo not drawn) | 0 | 0 | 19 | 4 | 1 | 11 | 0 | 18 | 5 | 55 | 12 | 0 | 0 | 0 | 0 | 0 | 0 | 9 | 14 | 0 |
| COc1ccc(-c2cc3c(C)nc(N)nc3n([C@H]3CC[C@H](O)CC3)c2=O)cn1 | 100 | 93.9 | 45 | 5 | 0 | 6 | 2 | 0 | 2 | 38 | 0 | 0 | 32 | 0 | 10 | 0 | 0 | 0 | 0 | 0 |
| CCC(=O)c1c(-c2ccccc2)c2cc(Cl)ccc2c(=O)n1Cc1cc(S(C)(=O)=O)n(CC(N)=O)n1 | 0 | 0 | 17 | 18 | 2 | 9 | 0 | 33 | 8 | 19 | 0 | 0 | 0 | 1 | 8 | 0 | 0 | 0 | 0 | 6 |
| O=C(NCc1cccs1)c1cc(C(=O)c2c(Cl)cccc2Cl)c[nH]1 [GW823670] | 0 | 0 | 0 | 5 | 0 | 0 | 34 | 0 | 4 | 0 | 6 | 3 | 0 | 0 | 0 | 0 | 0 | 0 | 0 | 0 |
| COc1ccc(CNC(=O)NC2CCN(c3ccnc(Nc4ccc(F)cc4)n3)C2)cc1 (stereo not drawn) [GSK1379706] | 7 | 17 | 0 | 12 | 0 | 0 | 44 | 63 | 20 | 54 | 0 | 0 | 10 | 14 | 0 | 10 | 0 | 0 | 19 | 0 |
